In the supplement of paper PMC11732987, “Enantioselective OTUD7B fragment discovery through chemoproteomics screening and high-throughput optimisation” (Communications Chemistry, 2025):

Columns and labels:
Experiment in all cases: log2 ratio of Biotin-Ahx-Ub-VS probe labelling (fragment/DMSO); higher = less target engagement (more negative = stronger competition), active = hit call of the paper (q ≤ 0.05, log2 ratio ≤ -1)
Settings in all cases: compound concentration: 200 uM; treatment time: 3 h
USP34 = USP34 (UniProt Q70CQ2)
Sequence of USP34 (Q70CQ2 whole entry, the tested form may be a part): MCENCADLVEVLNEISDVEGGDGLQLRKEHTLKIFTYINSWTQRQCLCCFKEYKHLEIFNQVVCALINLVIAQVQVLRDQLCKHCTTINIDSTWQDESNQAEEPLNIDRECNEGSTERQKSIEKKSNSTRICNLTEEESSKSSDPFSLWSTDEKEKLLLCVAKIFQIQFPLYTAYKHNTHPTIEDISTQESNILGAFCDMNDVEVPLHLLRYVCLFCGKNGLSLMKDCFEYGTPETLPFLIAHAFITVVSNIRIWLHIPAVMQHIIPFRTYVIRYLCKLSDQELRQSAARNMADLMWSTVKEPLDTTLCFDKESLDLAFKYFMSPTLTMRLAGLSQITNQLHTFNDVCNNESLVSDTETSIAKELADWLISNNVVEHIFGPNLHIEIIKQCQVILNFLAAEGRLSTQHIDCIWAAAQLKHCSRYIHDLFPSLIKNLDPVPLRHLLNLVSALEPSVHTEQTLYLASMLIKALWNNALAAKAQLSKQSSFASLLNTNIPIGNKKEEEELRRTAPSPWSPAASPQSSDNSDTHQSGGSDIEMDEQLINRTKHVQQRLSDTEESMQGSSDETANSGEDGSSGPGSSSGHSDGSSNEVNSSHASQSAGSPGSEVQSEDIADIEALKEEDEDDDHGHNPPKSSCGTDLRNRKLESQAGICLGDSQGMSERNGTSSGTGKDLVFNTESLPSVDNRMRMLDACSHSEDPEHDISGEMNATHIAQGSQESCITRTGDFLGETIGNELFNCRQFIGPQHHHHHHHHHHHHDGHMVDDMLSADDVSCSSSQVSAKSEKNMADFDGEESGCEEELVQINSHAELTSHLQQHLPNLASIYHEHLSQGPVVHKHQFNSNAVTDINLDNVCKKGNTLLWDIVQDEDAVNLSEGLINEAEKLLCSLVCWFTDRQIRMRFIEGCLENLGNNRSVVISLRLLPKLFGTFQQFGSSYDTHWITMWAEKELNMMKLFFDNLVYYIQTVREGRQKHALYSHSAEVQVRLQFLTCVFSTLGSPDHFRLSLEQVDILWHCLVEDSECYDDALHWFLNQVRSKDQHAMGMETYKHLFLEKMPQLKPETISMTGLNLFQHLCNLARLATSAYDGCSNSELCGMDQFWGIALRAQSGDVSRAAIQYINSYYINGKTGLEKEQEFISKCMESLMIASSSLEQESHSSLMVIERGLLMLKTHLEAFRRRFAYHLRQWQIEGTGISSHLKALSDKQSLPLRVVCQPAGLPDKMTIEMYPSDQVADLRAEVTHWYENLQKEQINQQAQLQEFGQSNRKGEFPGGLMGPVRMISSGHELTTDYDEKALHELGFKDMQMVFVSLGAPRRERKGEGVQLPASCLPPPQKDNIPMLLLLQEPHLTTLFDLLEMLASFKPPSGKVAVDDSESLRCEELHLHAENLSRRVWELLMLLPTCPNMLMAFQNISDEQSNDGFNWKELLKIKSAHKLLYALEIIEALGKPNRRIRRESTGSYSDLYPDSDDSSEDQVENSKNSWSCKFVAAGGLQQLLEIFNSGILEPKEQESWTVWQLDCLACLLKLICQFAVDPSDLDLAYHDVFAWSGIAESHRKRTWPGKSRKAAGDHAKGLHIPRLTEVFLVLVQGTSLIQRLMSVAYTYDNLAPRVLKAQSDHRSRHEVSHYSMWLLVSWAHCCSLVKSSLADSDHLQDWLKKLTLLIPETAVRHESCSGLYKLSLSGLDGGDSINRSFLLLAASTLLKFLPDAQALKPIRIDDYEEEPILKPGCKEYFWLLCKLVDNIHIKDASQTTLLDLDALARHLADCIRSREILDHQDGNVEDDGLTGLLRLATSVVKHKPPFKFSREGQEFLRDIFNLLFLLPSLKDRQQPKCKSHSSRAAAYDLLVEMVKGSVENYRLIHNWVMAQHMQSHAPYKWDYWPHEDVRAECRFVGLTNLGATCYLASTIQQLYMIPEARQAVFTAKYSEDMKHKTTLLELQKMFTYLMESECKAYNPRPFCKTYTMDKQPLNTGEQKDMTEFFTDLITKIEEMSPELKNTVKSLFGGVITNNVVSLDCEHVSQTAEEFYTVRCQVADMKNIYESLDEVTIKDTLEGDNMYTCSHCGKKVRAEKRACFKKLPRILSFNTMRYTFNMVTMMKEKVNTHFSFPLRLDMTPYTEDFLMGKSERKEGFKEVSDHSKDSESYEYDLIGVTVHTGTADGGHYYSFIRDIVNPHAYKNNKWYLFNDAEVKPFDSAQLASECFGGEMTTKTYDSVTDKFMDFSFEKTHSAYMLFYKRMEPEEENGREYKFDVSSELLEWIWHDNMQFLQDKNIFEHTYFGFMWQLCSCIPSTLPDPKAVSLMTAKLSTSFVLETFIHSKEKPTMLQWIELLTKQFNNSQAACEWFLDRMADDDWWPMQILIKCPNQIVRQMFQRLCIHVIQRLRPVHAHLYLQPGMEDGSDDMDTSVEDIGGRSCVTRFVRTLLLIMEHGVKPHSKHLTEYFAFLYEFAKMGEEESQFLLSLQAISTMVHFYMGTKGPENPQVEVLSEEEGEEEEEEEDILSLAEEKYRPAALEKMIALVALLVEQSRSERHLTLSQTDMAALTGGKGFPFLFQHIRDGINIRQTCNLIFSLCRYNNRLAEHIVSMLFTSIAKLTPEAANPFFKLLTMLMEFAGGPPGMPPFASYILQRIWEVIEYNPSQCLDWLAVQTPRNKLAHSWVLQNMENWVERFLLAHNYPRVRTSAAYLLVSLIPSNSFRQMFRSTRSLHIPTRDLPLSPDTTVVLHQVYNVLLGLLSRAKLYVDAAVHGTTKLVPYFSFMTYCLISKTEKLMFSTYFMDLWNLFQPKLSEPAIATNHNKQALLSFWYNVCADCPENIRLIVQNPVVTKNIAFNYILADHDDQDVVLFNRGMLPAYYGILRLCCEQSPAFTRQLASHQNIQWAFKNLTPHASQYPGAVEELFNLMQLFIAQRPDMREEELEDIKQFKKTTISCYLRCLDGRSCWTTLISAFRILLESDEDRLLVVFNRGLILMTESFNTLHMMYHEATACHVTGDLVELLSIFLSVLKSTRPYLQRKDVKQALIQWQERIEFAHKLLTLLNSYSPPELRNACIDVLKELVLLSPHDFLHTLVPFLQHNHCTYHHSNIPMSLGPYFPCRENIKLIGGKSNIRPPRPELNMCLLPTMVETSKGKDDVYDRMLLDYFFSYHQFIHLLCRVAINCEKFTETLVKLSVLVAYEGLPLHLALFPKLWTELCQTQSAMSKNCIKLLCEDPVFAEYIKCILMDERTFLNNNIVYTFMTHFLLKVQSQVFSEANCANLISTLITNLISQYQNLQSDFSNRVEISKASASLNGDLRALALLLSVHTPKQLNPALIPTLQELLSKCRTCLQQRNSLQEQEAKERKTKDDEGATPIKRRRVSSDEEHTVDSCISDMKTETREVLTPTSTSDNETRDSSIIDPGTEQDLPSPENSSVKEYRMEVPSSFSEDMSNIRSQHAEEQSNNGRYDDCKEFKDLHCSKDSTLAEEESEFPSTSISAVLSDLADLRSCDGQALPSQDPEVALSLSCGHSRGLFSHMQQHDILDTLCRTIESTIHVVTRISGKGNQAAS
In short: (§1)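 HEK293T lysate, 495 µg per sample in Tris/CHAPS/IGEPAL buffer with protease inhibitors, was treated in triplicate with fragment at 200 µM or vehicle for 3 h and then with Biotin-Ahx-Ub-VS at 0.5 µM final for 1 h. Labelled DUBs were NeutrAvidin-enriched, digested with LysC and trypsin, and run by diaPASEF LC-MS/MS. Spectronaut label-free quantities were global-median-normalised, and values are average log2 fragment/vehicle ratios by unpaired t-test on proteins with ≥2 unique peptides.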

USP36 = target: T1, USP36 (UniProt Q9P275)
T1 sequence (whole entry): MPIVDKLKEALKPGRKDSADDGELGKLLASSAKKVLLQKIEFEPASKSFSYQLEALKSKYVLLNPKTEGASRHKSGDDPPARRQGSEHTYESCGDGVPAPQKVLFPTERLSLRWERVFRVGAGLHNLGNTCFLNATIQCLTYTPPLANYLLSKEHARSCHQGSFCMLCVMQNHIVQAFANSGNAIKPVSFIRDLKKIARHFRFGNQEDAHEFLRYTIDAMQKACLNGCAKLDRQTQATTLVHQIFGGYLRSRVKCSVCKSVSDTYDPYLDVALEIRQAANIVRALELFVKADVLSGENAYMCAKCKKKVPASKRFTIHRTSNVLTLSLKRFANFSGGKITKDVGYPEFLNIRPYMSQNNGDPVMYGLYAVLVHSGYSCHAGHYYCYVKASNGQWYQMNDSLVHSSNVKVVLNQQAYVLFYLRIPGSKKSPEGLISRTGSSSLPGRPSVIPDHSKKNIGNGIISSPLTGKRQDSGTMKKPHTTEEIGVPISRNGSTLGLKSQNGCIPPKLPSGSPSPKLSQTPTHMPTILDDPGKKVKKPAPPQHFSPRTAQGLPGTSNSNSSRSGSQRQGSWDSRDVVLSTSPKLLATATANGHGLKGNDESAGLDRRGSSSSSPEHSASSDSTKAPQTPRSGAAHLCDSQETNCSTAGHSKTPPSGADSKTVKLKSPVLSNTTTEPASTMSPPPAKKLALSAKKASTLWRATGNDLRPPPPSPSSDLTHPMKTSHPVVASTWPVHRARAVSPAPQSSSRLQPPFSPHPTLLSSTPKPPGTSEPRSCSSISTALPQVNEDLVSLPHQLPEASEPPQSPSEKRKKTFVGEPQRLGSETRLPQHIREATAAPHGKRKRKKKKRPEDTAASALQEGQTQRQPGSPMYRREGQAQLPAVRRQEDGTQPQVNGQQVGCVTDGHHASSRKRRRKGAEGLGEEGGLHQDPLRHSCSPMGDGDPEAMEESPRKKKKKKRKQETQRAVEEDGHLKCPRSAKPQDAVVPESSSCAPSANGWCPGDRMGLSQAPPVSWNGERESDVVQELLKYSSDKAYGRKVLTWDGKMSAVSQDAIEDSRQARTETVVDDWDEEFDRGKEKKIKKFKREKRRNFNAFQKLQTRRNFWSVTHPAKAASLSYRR
In short: as §1

USP38 = target: T2, USP38 (UniProt Q8NB14)
T2 sequence (whole entry): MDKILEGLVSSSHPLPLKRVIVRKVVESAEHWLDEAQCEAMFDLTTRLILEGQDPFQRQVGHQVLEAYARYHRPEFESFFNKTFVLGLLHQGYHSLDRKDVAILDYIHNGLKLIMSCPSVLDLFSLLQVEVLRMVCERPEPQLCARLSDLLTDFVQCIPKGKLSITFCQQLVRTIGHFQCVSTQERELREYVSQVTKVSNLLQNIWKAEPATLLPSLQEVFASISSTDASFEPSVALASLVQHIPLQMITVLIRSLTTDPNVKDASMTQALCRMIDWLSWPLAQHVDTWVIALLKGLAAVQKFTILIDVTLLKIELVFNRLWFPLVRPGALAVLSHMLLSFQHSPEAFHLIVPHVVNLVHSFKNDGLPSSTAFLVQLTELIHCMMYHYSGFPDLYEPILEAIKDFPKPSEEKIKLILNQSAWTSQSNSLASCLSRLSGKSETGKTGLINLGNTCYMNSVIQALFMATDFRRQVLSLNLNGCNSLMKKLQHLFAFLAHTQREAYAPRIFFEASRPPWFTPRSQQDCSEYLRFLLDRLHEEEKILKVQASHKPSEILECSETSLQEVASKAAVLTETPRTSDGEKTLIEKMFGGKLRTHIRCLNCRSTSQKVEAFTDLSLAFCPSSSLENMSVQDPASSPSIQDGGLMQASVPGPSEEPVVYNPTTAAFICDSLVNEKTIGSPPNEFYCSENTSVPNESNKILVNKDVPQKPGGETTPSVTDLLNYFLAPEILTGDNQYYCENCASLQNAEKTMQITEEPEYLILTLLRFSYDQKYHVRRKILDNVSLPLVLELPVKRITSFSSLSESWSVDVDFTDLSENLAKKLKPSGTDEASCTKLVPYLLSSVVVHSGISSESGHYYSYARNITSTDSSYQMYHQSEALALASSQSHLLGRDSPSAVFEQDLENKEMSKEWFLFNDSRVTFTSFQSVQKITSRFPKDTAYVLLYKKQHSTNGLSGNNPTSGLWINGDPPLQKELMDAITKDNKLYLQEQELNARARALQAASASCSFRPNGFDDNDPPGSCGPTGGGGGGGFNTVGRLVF
In short: as §1

USP39 = target: T3, USP39 (UniProt Q53GS9)
T3 sequence (whole entry): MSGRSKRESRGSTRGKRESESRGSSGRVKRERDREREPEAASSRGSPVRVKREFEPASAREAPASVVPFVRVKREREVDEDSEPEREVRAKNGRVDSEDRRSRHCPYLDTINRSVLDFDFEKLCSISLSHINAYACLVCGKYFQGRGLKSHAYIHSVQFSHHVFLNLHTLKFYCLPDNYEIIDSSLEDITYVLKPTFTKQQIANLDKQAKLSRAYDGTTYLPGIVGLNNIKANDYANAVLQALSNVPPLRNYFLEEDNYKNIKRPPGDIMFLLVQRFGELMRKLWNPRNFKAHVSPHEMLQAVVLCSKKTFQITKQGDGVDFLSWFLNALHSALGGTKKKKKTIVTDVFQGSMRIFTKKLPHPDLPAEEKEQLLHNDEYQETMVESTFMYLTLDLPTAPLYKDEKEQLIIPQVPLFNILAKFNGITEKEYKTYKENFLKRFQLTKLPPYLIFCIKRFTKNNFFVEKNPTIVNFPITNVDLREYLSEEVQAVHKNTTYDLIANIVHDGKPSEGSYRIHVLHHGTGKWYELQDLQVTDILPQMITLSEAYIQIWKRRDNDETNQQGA
In short: as §1

USP4 = target: T4, USP4 (UniProt Q13107)
T4 sequence (whole entry): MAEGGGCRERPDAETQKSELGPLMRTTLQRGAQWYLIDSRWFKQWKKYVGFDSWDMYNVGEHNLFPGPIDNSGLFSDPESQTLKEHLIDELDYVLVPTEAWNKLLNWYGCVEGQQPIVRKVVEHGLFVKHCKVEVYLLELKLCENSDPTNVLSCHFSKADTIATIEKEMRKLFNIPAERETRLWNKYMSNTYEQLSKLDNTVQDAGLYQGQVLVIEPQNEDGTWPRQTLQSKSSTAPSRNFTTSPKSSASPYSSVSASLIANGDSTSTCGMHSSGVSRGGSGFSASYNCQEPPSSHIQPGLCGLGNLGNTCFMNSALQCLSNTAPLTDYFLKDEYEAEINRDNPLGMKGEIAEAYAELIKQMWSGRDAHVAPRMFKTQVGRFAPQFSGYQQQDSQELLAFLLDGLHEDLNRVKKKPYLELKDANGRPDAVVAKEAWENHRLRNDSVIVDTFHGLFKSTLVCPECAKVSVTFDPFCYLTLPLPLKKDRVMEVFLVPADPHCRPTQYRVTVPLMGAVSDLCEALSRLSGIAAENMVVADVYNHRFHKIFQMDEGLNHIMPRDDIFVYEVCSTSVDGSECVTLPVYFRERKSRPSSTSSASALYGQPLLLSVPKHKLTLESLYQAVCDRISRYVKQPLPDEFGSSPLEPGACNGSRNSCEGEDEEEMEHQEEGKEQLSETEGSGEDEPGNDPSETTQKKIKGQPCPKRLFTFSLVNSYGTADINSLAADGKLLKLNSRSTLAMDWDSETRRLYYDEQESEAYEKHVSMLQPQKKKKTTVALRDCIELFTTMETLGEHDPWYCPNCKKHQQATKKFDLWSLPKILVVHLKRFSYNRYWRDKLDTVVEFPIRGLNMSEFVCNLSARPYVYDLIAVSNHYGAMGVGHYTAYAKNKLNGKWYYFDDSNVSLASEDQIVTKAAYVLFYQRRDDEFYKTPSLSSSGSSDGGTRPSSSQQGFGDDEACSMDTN
In short: as §1

Measured: log2 ratio of Biotin-Ahx-Ub-VS probe labelling

CC(O)CC1CCN(C(=O)CCl)CC1 (stereo not given)
inactive: USP34 -0.0285 | USP36 -0.326 | USP38 -0.143 | USP39 -0.0644 | USP4 -0.0429
